Experimental findings from publication PMC8384837, “Expanding the binding specificity for RNA recognition by a PUF domain” are described below.

This experiment concerns the target PUM1 PUF domain R5-RNT (Homo sapiens, UniProt Q14671 828-1176, C1007R;R1008N;Q1011T). The experiment is described as follows: yeast three-hybrid, YBZ-1, SC-Leu-His + 0.5 mM 3-AT, 4 days. Conditions: tags: N-Gal4 AD-HA kept; label: inside an RPR1-promoter hybrid RNA with tandem MS2 sites; ssRNA. In short, it runs like this: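 Sequencing with Illumina followed PCR amplification of the repeat regions from transformants grown four days on SC-Leu (input) or SC-Leu-His + 0.5 mM 3-AT (selection). The transformants were strain YBZ-1 with a LexA–MS2 coat fusion and a HIS3 reporter, carrying Pumilio-1 PUF domain libraries and matching RNA elements. The interaction score is the log change in variant frequency from input to selection, computed in log2 with a pseudocount of 1 for absent variants.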
As to “GGCUAGAACUAGUGGAUCCCCCGGCGCCCGGCGGCUCGAGCCCGGGUAAGUGUUAAUAGUCUGCAUGCCGCCGGGCGCCAUGCCUGCAGGUCGACUCUAGAAAACAUG”, the binding signal was 3.11 log2 enrichment (interaction score).

Turning to “GGCUAGAACUAGUGGAUCCCCCGGCGCCCGGCGGCUCGAGCCCGGGUAAGUGUCAAUAGUCUGCAUGCCGCCGGGCGCCAUGCCUGCAGGUCGACUCUAGAAAACAUG”, the binding signal is 2.85 log2 enrichment (interaction score).

Take “GGCUAGAACUAGUGGAUCCCCCGGCGCCCGGCGGCUCGAGCCCGGGUAAGUGUAAAUAGUCUGCAUGCCGCCGGGCGCCAUGCCUGCAGGUCGACUCUAGAAAACAUG”: the binding signal was 2.05 log2 enrichment (interaction score).
